Here are results for 60 molecules from PubChem BioAssay AID1578 (Sanford-Burnham Center for Chemical Genomics, 2009).

About 3,000 (1%) of roughly 290,000 compounds were called active. Rule as the data show it: active = inhibition mostly above about 36% (no sharp cut-off); inactive = mostly below about 34%. The list comes from a sample in which actives are over-represented; it also holds similar structures and randomly drawn compounds.

The nature of the experiment: inhibition of NOD1-driven NF-kB reporter – cell-based, luminescence, uHTS, primary screen (AID 1578).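 Also: HEK-293T reporter cells stimulated with the NOD1 agonist gamma-tri-DAP.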 The following applies: NOD1-driven NF-kB luciferase reporter cells, at 4 µM, hits give high values.
As for `CC(CC(=O)Nc1ncc([N+](=O)[O-])s1)c1ccccc1` (stereo not given), the inhibition (usually the relative decrease from the control value, in per cent) was -19.5% (inactive). As for `O=C(Nc1cccc([N+](=O)[O-])c1)Nc1cccc([N+](=O)[O-])c1`, the figure is -8.2% (inactive); as for `O=C(NNC(=S)Nc1ccc(Cl)cc1)c1ccccc1OC(F)F`, -11.7% (inactive). Turning to `Fc1ccc(N=c2ssnc2Cl)c(F)c1`, the inhibition is -14.2% (inactive). To `c1ccc(-c2nc3ccccc3[nH]2)cc1` belongs -1.5% (inactive); to `Cc1cc(OCC(=O)NCCN2CCOCC2)cc(C)c1Br`, -62.5% (inactive).

Turning to `COC(=O)c1sc(N2CCN(c3ccc(Cl)cc3)CC2)nc1N`, the inhibition is 66.9% (active). As for `O=C1N/C(=N/S(=O)(=O)c2ccccc2)S/C1=C/c1cccnc1`, the figure is -12.1% (inactive); as for `Cc1c(C(C)C)c(=O)n(-c2ccc(S(=O)(=O)NC(C)C)cc2)n1C`, 8.6% (inactive). To `Cc1ccc(CN(Cc2cc3cc(C)ccc3[nH]c2=O)C(=O)N2CCOCC2)cc1` belongs -1.5% (inactive). To `O=c1ccc(Cl)n[nH]1` belongs 61.4% (active); to `CCn1cc(C(=O)NCCCOC)c(=O)c2cc(S(=O)(=O)N(C)C3CCCCC3)ccc21`, -10.9% (inactive).

`Nc1ccc(-c2nc3ccccc3o2)cc1`: the inhibition was 5.8% (inactive). To `CCOC(=O)CNC(=O)CSc1nnc(NC(=O)c2ccc3c(c2)OCO3)s1` belongs -31.4% (inactive); to `CC1=CC(C)(C)Nc2ccc(OC(=O)c3ccco3)cc21`, 98.8% (active); to `Cc1ccc(N(C(C)C(=O)Nc2cccc(N(C)S(C)(=O)=O)c2)S(C)(=O)=O)cc1` (stereo not given), -21.2% (inactive). To `CCN(CCO)Cc1cc(=O)oc2c(C)c(C)ccc12` belongs 8.5% (inactive); to `CCSc1nnc(NC(=O)c2cc(C)on2)s1`, -22.4% (inactive); to `CC(OC(=O)c1ccccc1O)C(=O)Nc1ccc(Cl)cn1` (stereo not given), -43.7% (inactive). To `CC1=C(C(=O)OCc2ccccc2)C(c2cccc([N+](=O)[O-])c2)NC(=O)N1` (stereo not given) belongs 13.3% (inactive); to `O=C(O)c1cccc(Oc2ccc([N+](=O)[O-])cc2)c1`, -8.3% (inactive); to `CC(=O)Nc1cccc(C(=O)/C=C/c2ccc(/C=C/C(=O)c3cccc(NC(C)=O)c3)cc2)c1`, 85.5% (active).

As to `O=C(O)c1cccc(NC(=S)N/N=C/c2cccnc2)c1`, the inhibition is -15.4% (inactive). As for `Cc1ccc(N2CN=c3s/c(=C\c4cccnc4)c(=O)n3C2)cc1`, the figure is 84.1% (active); as for `CCN(CC)CCNC(=O)CS(=O)Cc1nc(-c2ccc(C)cc2)oc1C` (stereo not given), 13.6% (inactive). As for `COc1ccc(NC(=S)N2CCC(NC(=O)c3ccc(F)cc3)CC2)cc1`, the figure is -29% (inactive).

For the molecule `CCN1C(=O)CSc2ccc(C(=O)NCc3ccco3)cc21`, the inhibition was -21.5% (inactive).

For the molecule `Cc1c(C(=O)N2CCOCC2)sc(NC(=O)c2ccc([N+](=O)[O-])cc2)c1C#N`, the inhibition was -2.6% (inactive).

With `CCCn1c(N)c(C(c2ccc(OC)cc2)N2CCN(c3ccccc3)CC2)c(=O)[nH]c1=O` (stereo not given), the inhibition is 10% (inactive). As for `CS(=O)(=O)c1sc(C#N)c2c1C(=O)CC(c1ccccc1)C2` (stereo not given), the figure is 43.9% (active); as for `CCN(CC)C(=S)SC1CCCCN(C(=O)c2ccc(F)cc2)C1=O` (stereo not given), -8% (inactive); as for `CCSC1=N/C(=C\c2ccccc2)C(=O)N1c1ccc(OC)cc1`, 30.2% (inactive). As for `Fc1ccccc1Cn1cnc(NC(=S)NCCc2ccccc2)n1`, the figure is 47.4% (active); as for `COn1c(-c2ccccc2)nc2ccc(Cl)cc21`, -72.4% (inactive). Take `CCC(=O)c1cccc2c1N=CC1=C(CC(C)(C)CC1=O)N2`: the inhibition was -20.6% (inactive). To `COc1ccc(CNc2ncnc3sccc23)cc1` belongs 41.7% (inactive); to `Cc1ccc(C(=O)N/C(=C\c2cccc([N+](=O)[O-])c2)C(=O)OCN2C(=O)c3ccccc3C2=O)cc1`, -36.4% (inactive); to `CCOC(=O)c1c(C)[nH]c(C(=O)C(C)Cl)c1C` (stereo not given), 58.6% (active). As for `Cc1ccc(N/C(=C\C(=O)c2ccccc2)C(=O)O)cc1`, the figure is -33.5% (inactive); as for `Cc1ccc(NC(=O)c2sc3ccccc3c2Cl)nc1`, -21.7% (inactive); as for `Cc1cccc(COCC(CC(C)C)N2CCN(C(=O)c3ccc(C(F)(F)F)cc3)CCC2=O)c1` (stereo not given), -5.2% (inactive). For the molecule `c1ccc(-c2nn3c(-c4ccccc4)nnc3s2)cc1`, the inhibition was -69.4% (inactive).

On to `COc1ccc(NC(=O)CSc2ccc(-c3sc(C)nc3C)nn2)cc1OC`, for which the inhibition was -3.5% (inactive). To `COC(Cn1c(-c2cccc(S(=O)(=O)N(C)C)c2)n[nH]c1=S)OC` belongs -34.1% (inactive); to `CN(C)/C=C/C(=O)c1cnc(-c2ccccc2Cl)s1`, -20.8% (inactive). To `CC(SCC(=O)O)c1nc2ccccc2[nH]1` (stereo not given) belongs 10.8% (inactive); to `Cc1ccccc1NC(=O)C1CCC(=O)N1` (stereo not given), 96.7% (active). On to `CCCCCCCSc1nnc(N)s1`, for which the inhibition is 5.6% (inactive). As for `Cc1ccc2c(c1)cc(CN(Cc1cccnc1)C(=O)c1ccccc1)c1nnnn12`, the figure is -33.2% (inactive). As for `COc1ccc(-c2csc(/C(C#N)=C\c3ccc(OC)c([N+](=O)[O-])c3)n2)cc1`, the figure is -19.7% (inactive). As for `Cc1nc([N+](=O)[O-])c(Br)n1CC(=O)c1ccc(Br)cc1`, the inhibition was 44.8% (inactive). As for `COc1ccc(-c2nc(N3CCCC3)[nH]c(=O)c2C#N)cc1`, the figure is -42.4% (inactive); as for `COCCN(Cc1cc2cc(C)ccc2n2nnnc12)C(=S)Nc1cccc(C)c1`, 33.3% (inactive). As to `CC(=O)N1N=C(c2ccco2)CC1c1cccs1` (stereo not given), the inhibition is -6.4% (inactive). To `COc1ccc(CNC(=S)Nc2ccccc2-c2ccccc2)cc1` belongs -26.8% (inactive). As to `O=C(COc1ccc(Cl)cc1Cl)Nc1ccccc1NS(=O)(=O)c1cccs1`, the inhibition was 38.6% (inactive). To `COc1cccc(CNc2ncn[nH]2)c1OCc1ccc(F)cc1` belongs -21.2% (inactive); to `S=C(Nc1ccc(Cl)cc1Cl)NC1CCCCC1`, -5% (inactive); to `N#Cc1cc(NC(=O)c2ccc(F)cc2)c(=O)n2c1[nH]c1ccccc12`, 67.8% (active). As for `COc1cc(/C=C(\C#N)C(=O)N2CCOCC2)ccc1OCc1ccccc1`, the figure is -23.3% (inactive).
